Assay results as given in PubChem BioAssay (NCATS).
Unmarked numbers belong to inactive results. Inconclusive results are not listed. A call without a number means that no potency is given here. Activity calls are given as the source filed them. Unless noted, calls follow the shape of the dose curve; as a rule, active = well fitted curve in the direction sought with a large enough effect; inconclusive = small, poorly fitted or top-dose-only effect, or another doubt; inactive = no such curve, though single readings can be large; an effect the other way counts as inactive or inconclusive.

How the values were obtained:
[1] = target: Glutathione peroxidase 1 (Homo sapiens) (UniProt P07203); test: Primary qHTS Assay for Inhibitors of Recombinant Selenoprotein Glutathione Peroxidase 1 (GPX1) (AID 1845191); also: nearly all actives have a fitted effect of over 65% in size
Outline: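 GR-coupled assay: compounds preincubated 30 min at room temperature with GPX1, then reaction started with CHP; final 10 nM GPX1, 1 mM GSH, 0.5 mM CHP, 0.5 mM NADPH, 100 nM GR, 0.01% BSA, pH 7.5 Tris buffer. NADPH fluorescence (340/450 nm) read at 0 and 15 min.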

[2] = target: Phospholipid hydroperoxide glutathione peroxidase GPX4 (Homo sapiens) (UniProt P36969); test: Primary qHTS Assay for Inhibitors of Recombinant Selenoprotein Glutathione Peroxidase 4 (GPX4) (AID 1845192); also: nearly all actives have a fitted effect of over 65% in size; as to activity change, negative = inhibition: series mostly up to about 50 µM
Outline: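 GR-coupled assay: recombinant GPX4 preincubated 30 min with compound at room temperature; final 200 nM GPX4, 1 mM GSH, 0.5 mM cumene hydroperoxide, 0.5 mM NADPH, 100 nM GR, 0.01% BSA, pH 7.5 Tris. NADPH fluorescence (340/450 nm) read at 0 and 15 min.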

[3] = qHTS to identify inhibitors of the type 1 interferon - major histocompatibility complex class I in skeletal muscle: primary screen against the NCATS Mechanism Interrogation Plate v5.0 (MIPE) Libary (AID 1347411); also: nearly all actives have a fitted effect of over 65% in size; also: potency is read from the fitted curve at half-maximal effect
Outline: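 Cells were genome-edited human myoblasts carrying a HiBit tag on endogenous HLA-B. They were treated with IFN-beta (4.0 ng/ml) and titrated compounds (top 46 uM) for 24 hrs before lytic HiBiT detection.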

[4] = qHTS for inhibitors of Rabies Virus screened against the NCATS CANVASS Library (AID 1347402; calls by dose curve; also: series mostly up to about 46 µM)
[5] = target: DNA repair nuclease/redox regulator APEX1 (Homo sapiens) (UniProt P27695); test: qHTS Validation Assay for Inhibitors of the Human Apurinic/apyrimidinic Endonuclease 1 (APE1) (AID 1705;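 also: TAMRA fluorescence gain over two minutes as APE1 cuts a quenched THF abasic duplex; series mostly up to about 57 µM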)
Outline: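 Activity read as rising fluorescence (598 nm emission, 525 nm excitation) from incision of a TAMRA/BHQ-2 duplex carrying a THF abasic site (50 nM). Compound and enzyme sat 15 min at RT before substrate start; signal change between first and third 60-s reads.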

[6] = Counterscreen for APE1 Inhibitors: Fluorescent Dye Displacement Validation Assay (AID 1707)
Outline: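 Thiazole Orange displacement from dsDNA: 250 nM ThO with 50 nM TAMRA-labelled abasic-site (tetrahydrofuran) duplex in 50 mM Tris-HCl pH7.5, 50mM NaCl, 2 mM MgCl2, 0.01% Tween-20. Loss of endpoint fluorescence (ex 480 nm, em 540 nm) flags DNA binders.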

[7] = target: Endonuclease 4 (Escherichia coli (strain K12)) (UniProt P0A6C1); test: Counterscreen for APE1 Inhibitors: qHTS Validation Assay for Inhibitors of Endonuclease IV (AID 1708)
Outline: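 Cleavage of a quenched abasic-site DNA duplex (50 nM, 5'-TAMRA, 3'-BHQ-2) by 2 nM enzyme is followed as fluorescence increase. Compounds are preincubated with enzyme 15 min at room temperature before substrate addition.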

[8] = target: Ferritin light chain (Equus caballus) (UniProt P02791); test: qHTS Validation Assay for Identification of Novel General Anesthetics (AID 2323); also: series mostly up to about 77 µM
Outline: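 Competitive displacement of the profluorescent anesthetic 1-AMA (50% saturated, PBS) from 10 uM apoferritin, 10 min, room temperature. Activity is normalized 380/535 nm fluorescence; concentration-response fitted with a four-parameter Hill equation.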

[9] = Validation screen for inhibitors of Lassa infection (AID 463096; calls by dose curve; also: potency is read from the fitted curve at half-maximal effect)
[10] = Validation screen for small molecules that induce DNA re-replication in MCF 10A normal breast cells (AID 463097); also: nearly all actives have a fitted effect of over 60% in size; also: potency is read from the fitted curve at half-maximal effect
Outline: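 Read-out is Hoechst total nuclear intensity by fluorescence scanning imager, flagging increased high-DNA-content nuclei. Compounds were incubated with MCF 10A cells for 48 hr (37 C, 5% CO2) before 40 min staining.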

[11] = target: Thyrotropin receptor (Homo sapiens) (UniProt P16473); test: qHTS Assay for Antagonists of the Thyroid Stimulating Hormone Receptor (AID 488980); also: series mostly up to about 58 µM
Outline: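 Inhibition of cAMP raised by EC80 TSH (4 nM final) was read by HTRF, with lysate cAMP competing against cAMP-d2 for cryptate antibody after 30 min at room temperature. The cells were transfected HEK293 held in phosphodiesterase inhibitor RO 20-1724 at 70 uM.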

[12] = target: Thyrotropin-releasing hormone receptor (Homo sapiens) (UniProt P34981); test: qHTS for Small Molecule Agonists and Allosteric Enhancers of Human TRH Receptor: Validation Screen for Agonists (AID 493127;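 active = calcium activation more than 3 SD above the typical response in the agonist read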;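 also: intracellular calcium rise by fluo-8 fluorescence before TRH EC20 addition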); settings: TRH receptor agonist cell assay; at 2 µM; active compounds read high
Outline: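 Gq-coupled calcium mobilization in TRHR cells after compound addition, monitored kinetically with fluo-8 dye on an FDSS reader.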

[13] = Validation screen for small molecules that induce DNA re-replication in SW480 colon adenocarcinoma cells (AID 504364)
Outline: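 Cells are treated 48 hr with test compound, stained 40 min with Hoechst at 37 C, and scanned for nuclear fluorescence; compounds inducing re-replication increase nuclei with elevated intensity.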

Glutathione peroxidase 1 (Homo sapiens), sequence (P07203 whole entry, looked up): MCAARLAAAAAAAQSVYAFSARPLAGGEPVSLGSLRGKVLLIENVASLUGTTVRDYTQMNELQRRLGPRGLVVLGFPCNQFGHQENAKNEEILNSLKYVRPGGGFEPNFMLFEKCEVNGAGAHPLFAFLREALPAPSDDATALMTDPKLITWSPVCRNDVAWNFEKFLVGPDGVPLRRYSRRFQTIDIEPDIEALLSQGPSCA
Thyrotropin receptor (Homo sapiens), sequence (P16473 whole entry, looked up): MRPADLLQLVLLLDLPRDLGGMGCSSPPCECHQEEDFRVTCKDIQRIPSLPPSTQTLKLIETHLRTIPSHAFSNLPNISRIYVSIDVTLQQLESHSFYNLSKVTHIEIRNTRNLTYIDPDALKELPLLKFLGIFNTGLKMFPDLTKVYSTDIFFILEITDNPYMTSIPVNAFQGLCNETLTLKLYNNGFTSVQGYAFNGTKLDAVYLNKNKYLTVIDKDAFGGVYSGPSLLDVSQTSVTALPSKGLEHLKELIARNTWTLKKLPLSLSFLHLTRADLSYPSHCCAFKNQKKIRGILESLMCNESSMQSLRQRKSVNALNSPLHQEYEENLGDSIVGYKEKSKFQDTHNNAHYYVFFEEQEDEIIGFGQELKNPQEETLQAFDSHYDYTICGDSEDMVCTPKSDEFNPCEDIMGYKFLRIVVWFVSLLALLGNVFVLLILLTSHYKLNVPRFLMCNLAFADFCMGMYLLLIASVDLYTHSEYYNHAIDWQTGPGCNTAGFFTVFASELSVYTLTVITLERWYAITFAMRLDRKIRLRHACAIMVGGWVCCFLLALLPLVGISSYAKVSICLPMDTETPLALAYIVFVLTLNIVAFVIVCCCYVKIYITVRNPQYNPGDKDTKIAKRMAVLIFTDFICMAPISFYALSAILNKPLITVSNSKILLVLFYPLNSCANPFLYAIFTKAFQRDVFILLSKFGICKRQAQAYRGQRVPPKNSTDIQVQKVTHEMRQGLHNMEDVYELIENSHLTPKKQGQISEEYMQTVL
Thyrotropin-releasing hormone receptor (Homo sapiens), sequence (P34981 whole entry, looked up): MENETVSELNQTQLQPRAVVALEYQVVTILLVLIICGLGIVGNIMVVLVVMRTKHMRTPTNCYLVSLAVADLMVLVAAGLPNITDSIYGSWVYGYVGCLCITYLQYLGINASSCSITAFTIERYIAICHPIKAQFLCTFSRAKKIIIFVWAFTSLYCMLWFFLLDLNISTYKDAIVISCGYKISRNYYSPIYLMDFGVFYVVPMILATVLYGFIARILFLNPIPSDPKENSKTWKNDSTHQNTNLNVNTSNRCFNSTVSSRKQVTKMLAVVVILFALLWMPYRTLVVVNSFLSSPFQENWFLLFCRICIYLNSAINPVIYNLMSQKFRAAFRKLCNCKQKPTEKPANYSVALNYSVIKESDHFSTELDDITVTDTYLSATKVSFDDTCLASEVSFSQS
DNA repair nuclease/redox regulator APEX1 (Homo sapiens), sequence (P27695 whole entry, looked up): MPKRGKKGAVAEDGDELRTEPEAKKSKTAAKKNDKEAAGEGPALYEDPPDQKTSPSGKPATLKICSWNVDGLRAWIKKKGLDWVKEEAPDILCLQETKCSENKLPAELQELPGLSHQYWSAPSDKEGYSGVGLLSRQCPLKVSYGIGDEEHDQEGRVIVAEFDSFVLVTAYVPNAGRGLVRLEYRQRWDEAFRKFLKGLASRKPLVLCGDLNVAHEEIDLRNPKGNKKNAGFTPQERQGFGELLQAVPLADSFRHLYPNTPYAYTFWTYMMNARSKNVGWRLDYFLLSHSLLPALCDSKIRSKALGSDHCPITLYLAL
Ferritin light chain (Equus caballus), sequence (P02791 2-175 limits assumed): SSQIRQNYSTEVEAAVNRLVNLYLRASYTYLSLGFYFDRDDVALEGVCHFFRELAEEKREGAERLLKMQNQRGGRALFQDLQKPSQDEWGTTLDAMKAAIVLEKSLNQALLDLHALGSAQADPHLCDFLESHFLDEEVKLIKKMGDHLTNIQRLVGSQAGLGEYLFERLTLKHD
Phospholipid hydroperoxide glutathione peroxidase GPX4 (Homo sapiens), sequence (P36969 whole entry, looked up): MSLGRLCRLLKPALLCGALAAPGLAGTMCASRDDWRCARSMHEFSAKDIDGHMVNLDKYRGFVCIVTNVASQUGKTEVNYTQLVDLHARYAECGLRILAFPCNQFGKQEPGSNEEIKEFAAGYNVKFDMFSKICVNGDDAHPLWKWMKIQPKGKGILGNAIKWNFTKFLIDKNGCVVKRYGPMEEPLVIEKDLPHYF

SMILES: CO[C@H]1CCC(O[C@H]2C[C@H]([C@]3(C)CC[C@]4(C[C@H](O)[C@@H](C)[C@@H]([C@@H](C)/C=C(\C)C(=O)[C@H](C)C[C@H](C)C(=O)O)O4)O3)O[C@]3(O[C@@H]([C@H]4O[C@@](O)(CO)[C@H](C)C[C@@H]4C)C[C@@H]3C)[C@@H]2C)O[C@@H]1C (some centres undefined)
- Potency [1]: inactive
- Potency [2]: inactive

SMILES: CC(C)(O)/C=C\C(=O)[C@](C)(O)[C@H]1[C@H](O)C[C@]2(C)[C@@H]3CC=C4[C@@H](C=C(O)C(=O)C4(C)C)[C@]3(C)C(=O)C[C@@]12C
- Potency [3]: 3.3 µM (active)
- Potency [1]: inactive
- Potency [2]: inactive

SMILES: C[n+]1cc2cc(C(N)=O)[nH]c3c(=N)c(Cl)c(N)c1c23
- outcome [4]: inactive

SMILES: O=C(O)CNC(=O)C1C(=O)N(C2CCCCC2)C(=O)N(C2CCCCC2)C1=O
- Potency [3]: inactive
- Potency [1]: inactive
- Potency [2]: inactive

SMILES: COC(=O)[C@]12CCC(C)(C)C[C@H]1[C@H]1C(=O)C=C3[C@@]4(C)C=C(C#N)C(=O)C(C)(C)[C@@H]4CC[C@@]3(C)[C@]1(C)CC2
- Potency [3]: 1.17 µM (active)
- Potency [1]: inactive
- Potency [2]: inactive

SMILES: Cn1c(COP(=O)(NCCBr)NCCBr)cnc1[N+](=O)[O-]
- Potency [3]: inactive
- Potency [1]: inactive
- Potency [2]: inactive

SMILES: CO[C@H]1/C=C/CC[C@@H](S[C@@H]2O[C@H](CO)[C@@H](O)[C@H](O)[C@H]2O)CC(=O)O[C@@H](/C(C)=C/[C@H](C)C(=O)CCCC2CC(=O)NC(=O)C2)[C@@H](C)[C@@H]1O
- activity change, negative = inhibition [4]: -23.8% [at 0.021 µM]

SMILES: CC(N[C@H]1C[C@@H]1c1ccccc1)c1ccc2c(c1)OCCO2 (some centres undefined)
- Potency [3]: inactive
- Potency [1]: inactive

SMILES: CC(C)[C@]12O[C@H]1[C@@H]1O[C@@]13[C@@]1(C)CCC4=C(COC4=O)[C@@H]1C[C@@H]1O[C@@]13C2=O
- Potency [3]: 0.131 µM (active)
- Potency [1]: inactive
- Potency [2]: inactive

SMILES: C[C@@]12CCC[C@@](C)(C(=O)O)[C@H]1C[C@@H](O)[C@]13C[C@H]4C[C@H](O[C@@]4(C)C1)[C@@H]23
- outcome [4]: inactive

SMILES: C/C=C1/C2=CCCN3C(=O)O[C@H]([C@H]1O)[C@H]23
- outcome [4]: inactive

SMILES: CC(C)(NC(=O)O[C@@H]1CN2CCC1CC2)c1csc(-c2ccc(F)cc2)n1
- Potency [3]: inactive
- Potency [1]: inactive
- Potency [2]: inactive

SMILES: CCCC[N+]1(C)C2CC(OC(=O)C(CO)c3ccccc3)CC1C1OC12 (centres undefined)
- Potency [5]: inactive
- outcome [6]: inactive
- Potency [7]: inactive
- Potency [8]: inactive
- Potency [9]: inactive
- Potency [10]: inactive
- outcome [11]: inactive
- activation [12]: -0.438%
- outcome [13]: inactive

SMILES: Nc1ncnc2c1ncn2[C@@H]1O[C@H](COP(=O)(O)CP(=O)(O)OP(=O)(O)O)[C@H](O)[C@H]1O
- Potency [5]: inactive
- outcome [6]: inactive
- Potency [7]: inactive
- Potency [8]: inactive
- Potency [10]: inactive
- outcome [11]: inactive
- activation [12]: 1.25%
- outcome [13]: inactive

SMILES: CC(C)(O)C1C2OC(=O)C1[C@]1(O)C[C@H]3O[C@]34C(=O)O[C@H]2[C@]14C (some centres undefined) (tested in a mixture with another compound)
- Potency [5]: inactive
- outcome [6]: inactive
- Potency [8]: inactive
- Potency [9]: inactive
- Potency [10]: inactive
- outcome [11]: inactive
- activation [12]: 0.625%
- outcome [13]: inactive

SMILES: CCCCN1C2CCC1CC(OC(c1ccc(F)cc1)c1ccc(F)cc1)C2 (centres undefined)
- Potency [5]: inactive
- outcome [6]: inactive
- Potency [7]: inactive
- Potency [9]: 10 µM (active)
- Potency [10]: 20 µM (active)
- outcome [11]: inactive
- activation [12]: 8.5%
- outcome [13]: inactive

SMILES: C=CCN1CC[C@@]2(C)c3cc(O)ccc3CC1[C@@H]2C
- Potency [5]: inactive
- outcome [6]: inactive
- Potency [7]: inactive
- Potency [8]: inactive
- Potency [9]: inactive
- Potency [10]: inactive
- outcome [11]: inactive
- activation [12]: 1.19%
- outcome [13]: inactive

SMILES: CCCN(CCC)[C@@H]1CCc2c(F)ccc(O)c2C1
- Potency [5]: inactive
- outcome [6]: inactive
- Potency [7]: inactive
- Potency [8]: inactive
- Potency [9]: inactive
- Potency [10]: inactive
- outcome [11]: inactive
- activation [12]: -2.75%
- outcome [13]: inactive

SMILES: CC1Cc2cc3c(cc2C(c2ccc(N)cc2)=NN1)OCO3 (centres undefined)
- Potency [5]: inactive
- outcome [6]: inactive
- Potency [7]: inactive
- Potency [8]: inactive
- Potency [9]: inactive
- Potency [10]: inactive
- outcome [11]: inactive
- activation [12]: 0.188%
- outcome [13]: inactive

SMILES: NNCc1cccc(O)c1
- Potency [5]: inactive
- outcome [6]: inactive
- Potency [7]: inactive
- Potency [8]: inactive
- Potency [9]: inactive
- Potency [10]: inactive
- outcome [11]: inactive
- activation [12]: 0.875%
- outcome [13]: inactive

SMILES: COc1ccc2c3c1O[C@H]1C(=O)CC[C@@]4(O)C(C2)N(CC2CC2)CCC314 (some centres undefined)
- Potency [5]: inactive
- outcome [6]: inactive
- Potency [7]: inactive
- Potency [8]: inactive
- Potency [9]: inactive
- Potency [10]: inactive
- outcome [11]: inactive
- activation [12]: 2.19%
- outcome [13]: inactive
